# According to PubChem BioAssay (NCATS):
# Where “and” joins values, the source holds several entries; their conditions need not be identical. Equal entries are not always repeated. Results filed as inconclusive are left out. Where a call stands in place of a potency, no number is given. Calls of active or inactive are those of the source. Unless noted, the call rests on the fitted dose curve; in most records, active means well fitted curve in the direction sought with a large enough effect; inconclusive means small, poorly fitted or top-dose-only effect, or another doubt; inactive means no such curve, though single readings can be large; an effect the other way counts as inactive or inconclusive.
# Key:
# [1] = Cellular Toxicity (caspase-3) HepG2 (AID 654);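 further: cells exposed to compound for 16 hours before reading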
# Summary of the method: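 qHTS, HepG2, 1500 cells/well, complete medium; cpd 16 h 37 °C; Caspase-Glo 3/7, 20 min RT; lum. Norm: DMSO vs 100 uM tamoxifen; AC50 Hill fit.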
# [2] = Cellular Toxicity (caspase-3) Jurkat (AID 655);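 further: cells exposed to compound for 16 h at 37 °C before reading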
# Summary of the method: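 Jurkat cells (5000/well) in complete medium exposed 16 h at 37 C; caspase-3/7 activity read by Caspase-Glo luminescence after 20 min at room temperature. Normalized to DMSO and 100 uM tamoxifen; AC50 from Hill fits.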
# [3] = Cellular Toxicity (caspase-3) HUV-EC-C (AID 656)
# Summary of the method: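 HUV-EC-C cells (1000/well) in complete medium, compound-treated 16 h at 37 °C; caspase-3/7 activity read by Caspase-Glo 3/7 luminescence. Normalized to DMSO (basal) and 100 uM tamoxifen (100%); AC50 from Hill-equation concentration-response fits.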
# [4] = Cellular Toxicity (caspase-3) SHSY5Y (AID 657)
# Summary of the method: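 SH-SY5Y human neuroblastoma cells, 1500/well, exposed to compound for 16 hours at 37 °C in complete medium. Caspase-3/7 activity read by Caspase-Glo luminescence after 1 hr at room temperature, normalized to DMSO and 10 uM staurosporine; AC50 from Hill fit.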
# [5] = Cellular Toxicity (caspase-3) BJ (AID 658)
# Summary of the method: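 Readout: Caspase-Glo 3/7 luminescence increase in BJ cells after 16 hr treatment at 37 °C. Staurosporine and tamoxifen served as positive controls; AC50 values came from Hill modelling of data normalized to DMSO and 10 uM staurosporine.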
# [6] = biological target: Glucocorticoid receptor (Homo sapiens) (UniProt P04150); assay: qHTS assay for small molecule antagonists of glucocorticoid receptor signaling (AID 588533; active means well fitted inhibition curve with a large enough effect in the signal ratio, with a control signal flat, not every such curve was filed as active; the % refers to the signal ratio;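 further: cells stimulated with 2 nM dexamethasone as agonist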)
# Glucocorticoid receptor (Homo sapiens), sequence (P04150 whole entry, looked up): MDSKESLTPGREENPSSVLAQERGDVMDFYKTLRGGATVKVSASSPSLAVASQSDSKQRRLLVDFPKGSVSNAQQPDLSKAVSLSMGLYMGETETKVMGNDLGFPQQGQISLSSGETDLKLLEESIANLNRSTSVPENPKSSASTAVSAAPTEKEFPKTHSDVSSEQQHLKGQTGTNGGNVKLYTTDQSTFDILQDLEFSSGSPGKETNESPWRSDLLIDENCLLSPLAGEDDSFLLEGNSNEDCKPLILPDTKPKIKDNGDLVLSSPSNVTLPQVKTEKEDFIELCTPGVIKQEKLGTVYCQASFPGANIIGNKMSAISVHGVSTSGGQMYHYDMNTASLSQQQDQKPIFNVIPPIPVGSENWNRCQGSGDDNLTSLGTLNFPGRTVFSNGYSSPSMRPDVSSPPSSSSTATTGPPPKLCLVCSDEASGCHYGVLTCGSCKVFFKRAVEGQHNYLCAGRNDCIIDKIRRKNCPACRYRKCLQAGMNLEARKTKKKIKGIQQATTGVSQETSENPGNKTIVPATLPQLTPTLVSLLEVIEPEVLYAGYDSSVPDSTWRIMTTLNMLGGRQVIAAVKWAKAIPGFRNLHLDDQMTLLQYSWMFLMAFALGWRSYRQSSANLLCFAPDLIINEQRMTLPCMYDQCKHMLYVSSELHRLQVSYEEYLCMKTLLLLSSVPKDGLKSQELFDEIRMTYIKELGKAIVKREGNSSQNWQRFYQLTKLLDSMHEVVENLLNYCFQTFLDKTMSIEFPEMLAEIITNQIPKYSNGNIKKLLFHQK
# Summary of the method: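 Antagonist-mode qHTS: compound titrations added to GRE-bla HeLa cells, then dexamethasone 2 nM final; 18 h, 37 C. CCF4 FRET fluorescence normalized to dexamethasone and DMSO; IC50 from Hill fit.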
# [7] = qHTS assay for small molecule antagonists of peroxisome proliferator-activated receptor delta signaling (AID 588535; active means well fitted inhibition curve with a large enough effect in the signal ratio, with a control signal flat, not every such curve was filed as active; the % refers to the signal ratio;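 on max response: cells co-treated with a PPAR-delta agonist as stimulator during compound exposure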); details: HEK293T PPARd-UAS-bla, beta-lactamase FRET ratio, 18 h; 460 nm channel
# Summary of the method: (§1)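 Cell-based beta-lactamase assay in antagonist mode: 4000 HEK293T PPAR-delta-UAS-bla cells per well, 5 hr preincubation then 18 hr compound incubation at 37 C. IC50 obtained by Hill equation fitting.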
# [8] = biological target: Peroxisome proliferator-activated receptor delta (Homo sapiens) (UniProt Q03181); assay: as above
# Peroxisome proliferator-activated receptor delta (Homo sapiens), sequence (Q03181 whole entry, looked up): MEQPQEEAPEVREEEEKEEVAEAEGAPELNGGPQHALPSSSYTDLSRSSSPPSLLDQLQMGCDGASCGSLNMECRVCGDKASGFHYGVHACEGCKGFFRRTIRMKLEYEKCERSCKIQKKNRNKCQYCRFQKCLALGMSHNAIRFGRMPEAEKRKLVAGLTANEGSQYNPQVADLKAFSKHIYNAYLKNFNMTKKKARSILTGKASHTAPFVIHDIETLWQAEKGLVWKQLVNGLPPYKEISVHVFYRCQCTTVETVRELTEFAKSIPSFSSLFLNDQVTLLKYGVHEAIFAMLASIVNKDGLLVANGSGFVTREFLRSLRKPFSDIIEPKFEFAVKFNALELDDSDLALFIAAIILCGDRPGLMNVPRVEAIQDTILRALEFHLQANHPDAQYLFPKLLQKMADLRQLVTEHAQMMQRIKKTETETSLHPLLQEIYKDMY
# Summary of the method: as §1
# [9] = biological target: Vitamin D3 receptor (Homo sapiens) (UniProt P11473); assay: qHTS assay for small molecule agonists of vitamin D receptor signaling (AID 588543; calls by dose curve)
# Vitamin D3 receptor (Homo sapiens), sequence (P11473 whole entry, looked up): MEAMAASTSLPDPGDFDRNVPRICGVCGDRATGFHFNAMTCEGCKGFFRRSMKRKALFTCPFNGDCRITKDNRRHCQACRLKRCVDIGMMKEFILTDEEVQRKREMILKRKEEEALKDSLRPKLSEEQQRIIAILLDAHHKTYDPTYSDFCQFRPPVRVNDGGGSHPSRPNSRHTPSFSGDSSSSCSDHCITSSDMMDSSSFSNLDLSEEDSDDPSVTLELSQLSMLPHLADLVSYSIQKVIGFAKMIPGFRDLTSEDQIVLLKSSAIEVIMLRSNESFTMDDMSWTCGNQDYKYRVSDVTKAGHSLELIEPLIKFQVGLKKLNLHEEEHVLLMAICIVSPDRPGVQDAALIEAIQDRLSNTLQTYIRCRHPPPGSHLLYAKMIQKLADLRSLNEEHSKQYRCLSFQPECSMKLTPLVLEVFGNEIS
# Summary of the method: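 VDR-UAS-bla HEK293T cells, 2000/well, 2% charcoal-stripped FBS; compound titration 16 h at 37 C; CCF4 beta-lactamase ratio read. Normalized to 50 nM 1-alpha,25-dihydroxyvitamin D3 (100%) and DMSO; Hill fit gives EC50, efficacy.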
# [10] = qHTS assay for small molecule agonists of retinoid X receptor alpha signaling (AID 588544; calls by dose curve); details: HEK293T RXRa-UAS-bla, beta-lactamase reporter, 18 h; 530 nm emission
# [11] = biological target: Retinoic acid receptor RXR-alpha (Homo sapiens) (UniProt P19793); assay: as above
# Retinoic acid receptor RXR-alpha (Homo sapiens), sequence (P19793 whole entry, looked up): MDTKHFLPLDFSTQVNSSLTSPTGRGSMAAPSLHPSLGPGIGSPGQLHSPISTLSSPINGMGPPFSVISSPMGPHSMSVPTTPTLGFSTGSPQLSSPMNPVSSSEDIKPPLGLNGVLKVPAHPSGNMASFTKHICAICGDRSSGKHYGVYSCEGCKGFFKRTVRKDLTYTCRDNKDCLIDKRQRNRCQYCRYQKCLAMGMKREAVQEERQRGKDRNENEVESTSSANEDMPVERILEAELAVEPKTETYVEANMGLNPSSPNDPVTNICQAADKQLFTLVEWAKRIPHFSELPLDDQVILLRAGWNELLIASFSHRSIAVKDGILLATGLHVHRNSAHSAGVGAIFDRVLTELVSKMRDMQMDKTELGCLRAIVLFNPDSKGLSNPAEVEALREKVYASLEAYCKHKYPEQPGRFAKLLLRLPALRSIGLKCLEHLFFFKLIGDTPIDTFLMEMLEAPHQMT
# [12] = biological target: Thyroid hormone receptor beta (Homo sapiens) (UniProt P10828); assay: qHTS assay for small molecule agonists of thyroid hormone receptor beta signaling (AID 588545; calls by dose curve)
# Thyroid hormone receptor beta (Homo sapiens), sequence (P10828 whole entry, looked up): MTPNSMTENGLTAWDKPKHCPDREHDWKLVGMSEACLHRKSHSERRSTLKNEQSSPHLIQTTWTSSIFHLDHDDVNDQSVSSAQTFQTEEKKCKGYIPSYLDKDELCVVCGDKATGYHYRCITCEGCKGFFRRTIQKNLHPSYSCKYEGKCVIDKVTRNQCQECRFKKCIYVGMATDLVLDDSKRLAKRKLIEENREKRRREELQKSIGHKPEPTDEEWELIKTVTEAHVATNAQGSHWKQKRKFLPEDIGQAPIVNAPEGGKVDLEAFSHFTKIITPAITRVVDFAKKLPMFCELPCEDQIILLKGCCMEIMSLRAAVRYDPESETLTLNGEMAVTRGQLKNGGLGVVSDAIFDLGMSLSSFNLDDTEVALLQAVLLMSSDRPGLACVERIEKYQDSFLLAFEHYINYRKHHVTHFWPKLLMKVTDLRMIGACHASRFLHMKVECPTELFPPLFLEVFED
# Summary of the method: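 Compounds were tested as agonists in TR-UAS-bla-GripTite HEK 293 cells. After 18 hrs at 37 C, CCF4 substrate was added and fluorescence read after 2 hrs at room temperature.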
# [13] = qHTS assay for small molecule activators of the p53 signaling pathway (AID 651743; active means well fitted activation curve with a large enough effect in the signal ratio, not every such curve was filed as active; the % refers to the signal ratio; further: series mostly up to about 92 µM); details: HCT-116 p53RE-bla, beta-lactamase FRET ratio, 16 h; activation: stronger effect = higher value
# Summary of the method: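 Screen for p53 pathway agonists uses stably transfected p53RE-bla HCT-116 cells, 4,000 per well, treated 16 h at 37 C with compounds in DMSO.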
# [14] = qHTS assay for small molecule activators of the nuclear factor-kappa B (NF-kB) signaling pathway (AID 651749; active means well fitted activation curve with a large enough effect in the signal ratio; the % refers to the signal ratio; further: series mostly up to about 77 µM); details: NF-kB-bla ME-180 cells, beta-lactamase FRET ratio, 16 h; activation: stronger effect = higher value
# Summary of the method: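 Stably transfected ME-180 line; NF-kB response element upstream of beta-lactamase. Treatment: compound or DMSO, 16 hr. Detection: fluorescent FRET substrate.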
# [15] = qHTS assay for small molecule disruptors of the mitochondrial membrane potential - 5 hr assay (AID 651755; calls by dose curve; further: nearly all actives have a fitted effect of over 40% in size)
# Summary of the method: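 HepG2, 2,000 cells/well, overnight attach; cpd or DMSO 5 hr, 37C/5% CO2; Mito-MPS 30 min 37C; fluor 490/535 + 540/590 nm.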
# [16] = biological target: Tumor necrosis factor (Homo sapiens) (UniProt P01375); assay: qHTS assay to identify small molecules that stimulate Tumor Necrosis Factor-alpha (TNF-alpha) secretion (AID 651757; active means well fitted curve in the direction sought with a large enough effect in the signal ratio; the % refers to the signal ratio)
# Tumor necrosis factor (Homo sapiens), sequence (P01375 whole entry, looked up): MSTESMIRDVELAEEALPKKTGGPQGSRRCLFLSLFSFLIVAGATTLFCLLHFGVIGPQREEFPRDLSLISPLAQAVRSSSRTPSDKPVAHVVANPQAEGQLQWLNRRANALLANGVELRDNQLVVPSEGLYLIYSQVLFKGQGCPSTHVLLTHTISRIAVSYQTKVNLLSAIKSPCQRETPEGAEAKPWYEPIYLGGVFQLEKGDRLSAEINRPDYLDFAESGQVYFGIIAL
# Summary of the method: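 Secreted TNF-alpha from compound-treated THP-1 cells (17 hrs, 37 C) was quantified with a homogeneous time-resolved fluorescence antibody assay.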
# [17] = qHTS assay for environmental chemicals that activate the Aryl hydrocarbon Receptor (AhR) signaling pathway (AID 651777); details: 1A2-DRE human hepatoma cells, luciferase, 24 h; activation: stronger effect = higher value; further: nearly all actives have a fitted effect of over 15% in size
# Summary of the method: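 1A2-DRE human hepatoma reporter line; 1,200 cells/well; cmpd or DMSO 24 h, 37 C/5% CO2; One-Glo 30 min RT; luciferase lum.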
# [18] = biological target: Peroxisome proliferator-activated receptor alpha (Homo sapiens) (UniProt Q07869); assay: qHTS assay for small molecule agonists of the peroxisome proliferator-activated receptor alpha (PPARalpha) signaling pathway (AID 651778); details: PathHunter PPARalpha complementation, chemiluminescence, 6 h; stronger effect = higher value
# Peroxisome proliferator-activated receptor alpha (Homo sapiens), sequence (Q07869 whole entry, looked up): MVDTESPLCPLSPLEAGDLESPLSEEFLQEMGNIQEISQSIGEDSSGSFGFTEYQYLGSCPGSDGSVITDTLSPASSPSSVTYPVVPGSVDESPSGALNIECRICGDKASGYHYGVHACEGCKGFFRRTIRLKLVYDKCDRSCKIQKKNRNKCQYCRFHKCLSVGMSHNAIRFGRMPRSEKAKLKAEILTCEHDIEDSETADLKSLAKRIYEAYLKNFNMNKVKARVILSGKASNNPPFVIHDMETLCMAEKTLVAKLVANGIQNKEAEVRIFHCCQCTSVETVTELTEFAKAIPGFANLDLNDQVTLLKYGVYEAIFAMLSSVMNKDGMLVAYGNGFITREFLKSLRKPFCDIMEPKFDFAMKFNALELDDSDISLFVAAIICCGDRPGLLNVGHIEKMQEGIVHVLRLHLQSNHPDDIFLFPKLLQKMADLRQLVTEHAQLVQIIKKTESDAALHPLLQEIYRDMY
# Summary of the method: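 Chemiluminescence from complemented enzyme reported PPARalpha activation in cells after 6 hr of compound treatment at 37 C. The detection reagent was incubated for 60 min at room temperature, and compounds were scored as agonists.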
# [19] = biological target: Nuclear receptor ROR-gamma (Homo sapiens) (UniProt P51449); assay: qHTS assay for small molecule antagonists of the retinoid-related orphan receptor gamma (ROR-gamma) signaling pathway (AID 651802);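 further: CHO cells with doxycycline-induced ROR-gamma expression; luciferase reporter luminescence driven by ROR response element; series mostly up to about 92 µM; nearly all actives have a fitted effect of over 60% in size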
# Nuclear receptor ROR-gamma (Homo sapiens), sequence (P51449 whole entry, looked up): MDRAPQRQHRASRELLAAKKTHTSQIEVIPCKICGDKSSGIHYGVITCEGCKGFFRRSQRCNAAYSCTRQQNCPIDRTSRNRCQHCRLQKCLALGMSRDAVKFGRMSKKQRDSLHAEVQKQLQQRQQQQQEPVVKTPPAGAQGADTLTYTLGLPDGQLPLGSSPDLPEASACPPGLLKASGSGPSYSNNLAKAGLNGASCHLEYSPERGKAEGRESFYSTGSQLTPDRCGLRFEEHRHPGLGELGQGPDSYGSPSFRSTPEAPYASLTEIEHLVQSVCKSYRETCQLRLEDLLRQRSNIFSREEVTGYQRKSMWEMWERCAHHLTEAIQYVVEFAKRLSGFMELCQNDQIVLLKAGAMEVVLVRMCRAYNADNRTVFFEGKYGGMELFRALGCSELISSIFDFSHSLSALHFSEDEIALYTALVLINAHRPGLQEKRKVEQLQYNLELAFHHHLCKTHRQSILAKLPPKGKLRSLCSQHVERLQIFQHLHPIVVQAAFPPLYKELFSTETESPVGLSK
# Summary of the method: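 Antagonism is scored as a fall in luminescence from a RORE-luciferase reporter in CHO cells expressing ROR under a TET-inducible promoter, measured 16hr after doxycycline induction in the presence of compound.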
# [20] = biological target: Nuclear receptor subfamily 1 group I member 2 (Rattus norvegicus) (UniProt Q9R1A7); assay: qHTS assay for small molecule activators of the rat pregnane X receptor (rPXR) signaling pathway (AID 651751; call rule not given here); details: rPXR reporter cells, luciferase (One-Glo), 24 h
# Nuclear receptor subfamily 1 group I member 2 (Rattus norvegicus), sequence (Q9R1A7 whole entry, looked up): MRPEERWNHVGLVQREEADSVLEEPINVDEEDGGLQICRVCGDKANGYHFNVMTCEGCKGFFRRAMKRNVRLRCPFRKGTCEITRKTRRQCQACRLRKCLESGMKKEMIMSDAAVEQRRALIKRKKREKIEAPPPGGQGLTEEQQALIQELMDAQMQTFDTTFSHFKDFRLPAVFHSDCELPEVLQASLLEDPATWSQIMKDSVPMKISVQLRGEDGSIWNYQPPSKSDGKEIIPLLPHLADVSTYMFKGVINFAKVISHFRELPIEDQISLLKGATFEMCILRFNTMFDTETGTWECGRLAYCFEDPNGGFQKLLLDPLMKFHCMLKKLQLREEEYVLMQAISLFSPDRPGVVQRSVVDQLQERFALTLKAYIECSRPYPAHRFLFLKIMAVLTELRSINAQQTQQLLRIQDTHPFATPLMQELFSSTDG
smiles,measurement,setting,value
Cc1ccccc1O,outcome,[1],inactive
same,outcome,[2],inactive
same,outcome,[3],inactive
same,outcome,[4],inactive
same,outcome,[5],inactive
same,Potency,[6],inactive
same,max response,[7],12.8% and 44.7%
same,outcome,[8],inactive
same,Potency,[9],inactive
same,max response,[10],-16.4% and 2.5%
same,outcome,[11],inactive
same,Potency,[12],inactive
same,activation,[13],-4.62% (inactive) and -1.52% (inactive)
same,activation,[14],0.871% (inactive) and 6.75% (inactive)
same,Potency,[15],inactive
same,outcome,[16],inactive
same,activation,[17],-0.175% (inactive) and -0.566% (inactive)
same,max response,[18],-1.66% (inactive) and -0.689% (inactive)
same,Potency,[19],inactive
same,max response,[20],0.289% (inactive) and -3.94% (inactive)
